From PubChem BioAssay (Tox21)
Several values for one entry are separate records, joined by “and”; a condition that tells them apart may be missing. Identical values can stand only once. Results filed as inconclusive are left out. Entries that show only a call come without a potency. Unmarked numbers belong to inactive results. Activity calls are given as the source filed them. The call rests on the fitted dose curve; in most records, active means well fitted cell-killing curve with a large enough effect in the repeat runs; inconclusive means weak or mixed curves; inactive means flat fitted curve, though single readings scatter.

experiment: qHTS RealTime-Glo MT Cell Viability Assay in HepG2 cells - 32 hour (AID 1224877); settings: RealTime-Glo luminescence; series mostly up to 76.8 µM; further: nearly all actives have a fitted effect of over 55% in size
Description: U.S. Tox21 Program National Center for Advancing Translational Sciences [NCATS] NIH Chemical Genomics Center [NCGC] U.S. Environmental Protection Agency [EPA] National Institutes of Environmental Health Sciences [NIEHS] National Toxicology Program [NTP] U.S. Food and Drug Administration [FDA] Tox21 Assay Overview: Measure of cell viability is critical in the cell-base assay. Analysis of cell viability is necessary for the characterization of cell responses to cytotoxic drugs and environmental stress. A RealTime-Glo MT Cell Viability Assay to monitor cell viability in real time of continues cell culture during 40 hours of compound treatment was used to screen Tox21 10K library compounds in HepG2 cells. The RealTime-Glo MT Cell Viability Assay is a nonlytic, homogeneous, bioluminescent method to measure cell viability in real time using a simple, plate-based method. The assay involves adding NanoLuc luciferase and a cell-permeant prosubstrate to cells in culture. Viable cells reduce the proprietary prosubstrate to generate a substrate for NanoLuc luciferase. This substrate diffuses from cells into the surrounding culture medium, where it is rapidly used by the NanoLuc Enzyme to produce a luminescent signal. The signal correlates with the number of viable cells, making the assay well suited for cytotoxicity studies.
Tox21 Assay Protocol Summary: The mixture of HepG2 cell suspension and reagents were dispensed at 600cells/6 ul/well in 1536-well tissue culture treated black solid bottom plates using a Multidrop dispenser. After the assay plates were incubated at a 37 C/5% CO2 incubator for 5 hours, 23 nL of compounds dissolved in DMSO, positive and negative controls was transferred to the assay plate by a pintool work station. The plates were incubated at 37 C for 40 hours. The luminescence intensity were measured at 0h, 8h, 16h, 24h, 32h and 40h time points using ViewLux plate reader during compound treatment.
Potency means the concentration at half of the fitted maximal effect.

Structure (SMILES) | Potency | activity change, negative = cytotoxic
C=CCCCCCCC=C | inactive | –
Cn1cnc2ncnc(N)c21 | inactive | –
O=C(c1ccccc1)c1cc(Cl)ccc1O | inactive | –
C=CC(=C)CCC=C(C)C | inactive | –
CC1(C)C(=O)N(CO)C(=O)N1CO | inactive | –
CCCCCCCC/C=C\CCCCCCCC(=O)OCCOC(=O)CCCCCCC/C=C\CCCCCCCC | inactive | –
O=C(O)CCCCCCC(=O)O | inactive | –
CC(=O)Oc1ccc(C2(c3ccc(OC(C)=O)cc3)C(=O)Nc3ccccc32)cc1 | inactive | –
CCCOc1sc(C(=O)N2CCC(c3cc(CN)ccc3F)CC2)c(C)c1Br | 22.5 µM (active) | –
CC(C)(c1cc(Br)c(O)c(Br)c1)c1cc(Br)c(O)c(Br)c1 | inactive | –
CCCCCCS | inactive | –
CCOC(=O)[C@@](C)(N)Cc1ccc(O)c(O)c1 | inactive | –
CSc1ccc2c(c1)N(CCC1CCCCN1C)c1ccccc1S2 (stereo not given) | 43.5 µM (active) and 26.8 µM (active) | –
c1cc2c3c(c1)ccc1cccc(c13)C2 | inactive | –
CCOC(=O)N1CCC(=C2c3ccc(Cl)cc3CCc3cccnc32)CC1 | inactive | –
N[C@@H](CSSC[C@H](N)C(=O)O)C(=O)O | – | -2.71% [at 0.29 µM]
O=C1OC(=O)c2cccc3cccc1c23 | inactive | –
NC(=O)C(=O)N/N=C/c1ccc([N+](=O)[O-])o1 | inactive | –
CC1CCCCC1 | inactive | –
CCCCNc1c(C(=O)OCC)c(C)nc2c1cnn2CC | inactive | –

Structure (SMILES) | Potency | activity change, negative = cytotoxic
OCCCc1cccnc1 | inactive | –
Nc1cc(Cl)c([N+](=O)[O-])cc1O | inactive | –
Clc1cc(Cl)c(-c2c(Cl)c(Cl)cc(Cl)c2Cl)cc1Cl | inactive | –
CCN=c1cc2oc3cc(NCC)c(C)cc3c(-c3ccccc3C(=O)OCC)c-2cc1C | 43.5 µM (active) and 21.9 µM (active) | –
CC(C)OC(=O)c1cc(C(=O)OC(C)C)cc([N+](=O)[O-])c1 | inactive | –
O=C(Oc1ccccc1)c1cccc(C(=O)Oc2ccccc2)c1 | inactive | –
CCO[Si](C)(C)OCC | inactive | –
Brc1ccccn1 | inactive | –
CCCCCCCCCCCC(=O)N(CC)CC | inactive | –
CN(C)CCN1CCOCC1 | inactive | –
CCCCCCCC(OC)OC | inactive | –
CC(=O)Oc1ccc(C2(c3ccc(OC(C)=O)cc3)Oc3ccccc3NC2=O)cc1 | inactive | –
Cc1cccc(N(C)C)c1 | inactive | –
CCCCCCCCCCCCN(CCO)CCO | 43.5 µM (active) | –
CCCCCCCCCCCCCCCC | inactive | –
CC(=O)Nc1ccc(O)cc1 | inactive | –
CCN(CC)CCNc1ccc(CO)c2sc3ccccc3c(=O)c12 | 23.9 µM (active) | –
CC1=CCC(=O)O1 | inactive | –
C[C@H]1O[C@@H](O[C@H]2[C@@H](O)C[C@H](O[C@H]3[C@@H](O)C[C@H](O[C@H]4CC[C@@]5(C)[C@H](CC[C@@H]6[C@@H]5C[C@@H](O)[C@]5(C)[C@@H](C7=CC(=O)OC7)CC[C@]65O)C4)O[C@@H]3C)O[C@@H]2C)C[C@H](O)[C@@H]1O | inactive | –
C[Si](C)(C)Cl | inactive | –
